# From PubChem BioAssay
# mHTT CaM bind: mHTT-calmodulin interaction abrogation | inhibition, % at 15 µM | AlphaScreen His-mHTT/GST-CaM binding, luminescence | AID 1671202 | 190,000 tested, 3.6% active;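 note: 0% = both proteins with DMSO and 100% = one protein alone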
# Pf apPOL block: Pf-apPOL DNA polymerase inhibition; Recombinant Pf-apPOL, molecular beacon fluorescence, 1.5 h; inhibition, % at 10 µM; 210,000 tested, 0.25% active; AID 1794808
# Starred values were filed as active, the others as inactive; · = no result shown. The list is not random: actives were taken first. Their share in the collection is about 3.5%. Cut-off read from the data, not from the text of the source: active = inhibition above about 50%; inactive = the rest.
SMILES,mHTT CaM bind,Pf apPOL block
NS(=O)(=O)c1ccc2c(c1)C1C=CCC1C(c1cccc3ccccc13)N2 (configuration not stated),94.4*,·
Cc1noc(-c2ccc(C(C)(C)C)cc2)c1C(=O)N1CCSCC1,39.5,-6.9
O=C1NC(c2ccccn2)Nc2sc3c(c21)CCC3 (configuration not stated),69.0*,0.3
O=C(NCCN1CCN(C(=O)c2ccc(F)cc2)CC1)C(=O)Nc1ccc(Cl)cc1,-1.5,-2.4
COc1ccccc1Oc1c(C)oc2cc(OC(=O)c3cc(OC)c(OC)c(OC)c3)ccc2c1=O,2.8,-10.4
COc1cc(/C=C2\C(=O)ON=C2C)cc(Br)c1OC,24.0,3.5
Cc1ccccc1-n1c(CCC(=O)O)ccc1-c1cccs1,19.0,-2.7
COc1cccc2cc(-c3cc(=O)oc4cc(OC(C)=O)ccc34)c(=O)oc12,2.6,-8.0
Cc1cc(N2C(=O)CSC23C(=O)Nc2ccccc23)ccc1Cl (configuration not stated),5.0,1.1
COc1ccc(NC2(c3ccc(Cl)cc3)C(=O)c3ccccc3C2=O)cc1,100.3*,-3.3
O=C1OC(c2cc([N+](=O)[O-])ccc2Cl)=N/C1=C\c1ccccc1F,0.0,-11.1
Cc1ccc(Cc2c(C)nc3c(C(=O)NCCC(C)C)c[nH]n3c2=O)cc1,14.0,-7.9
COc1cc(-c2nc3ccccn3c2N=Cc2ccc(F)cc2)ccc1O,79.0*,-4.7
CC1=NN(c2cccc(C(=O)O)c2)C(=O)/C1=C/c1ccc(-c2ccc(Br)cc2)o1,61.0*,7.2
O=C(CCNc1cnc2cnccn12)N1CCCCCC1,0.4,-3.2
CCC(=O)N(CCC(c1ccc2c(c1)OCO2)c1ccccc1OC)Cc1ccc2c(c1)OCO2 (configuration not stated),43.0,4.6
COc1ccc(N2C(=O)C3C(c4cccc(OC)c4O)NC(C)(C(=O)O)C3C2=O)cc1 (configuration not stated),3.0,2.0
O=C(Cc1cccs1)N1CCCC(c2ccnc(Nc3ccc(F)cc3)n2)C1 (configuration not stated),53.4*,-1.5
Cc1ccc(NC(=O)c2ccc(Cl)cc2Cl)cc1Cl,-9.3,3.6
CCOc1c(Br)cc(C2Nc3ccc([N+](=O)[O-])cc3C3C=CCC32)cc1OC (configuration not stated),58.0*,-4.8
Cc1ccc(S(=O)(=O)N=C(Nc2ccccn2)c2ccccc2)cc1,-1.0,3.8
O=c1[nH]c(CN2CCOCC2)nc2ccccc12,·,-18.1
c1cnc2c(c1)ccc1cccnc12,·,4.6
O=C1OC(c2ccc(Cl)cc2)=N/C1=C\C=C\c1ccco1,68.0*,3.8
COc1cccc(C2C3=C(Nc4ncnn42)c2ccccc2OC3c2cccc(F)c2)c1 (configuration not stated),37.0,-4.1
SMILES,mHTT CaM bind,Pf apPOL block
O=C1C(=O)N(CCN2CCOCC2)C(c2cccnc2)C1=C(O)c1ccc(Br)cc1 (configuration not stated),-1.3,-8.3
COc1ccc(C(=O)N/C(=C/c2ccc3c(c2)OCO3)C(=O)NCCO)cc1,5.0,-4.4
CC(C)C[C@@H](COCc1cccc(C(F)(F)F)c1)N1CCN(C(=O)c2ccc(C(F)(F)F)cc2)CCC1=O,89.2*,-0.4
Cc1ccc(N=Cc2cc([N+](=O)[O-])ccc2O)c(Br)c1,4.0,-2.9
O=C1OC(C(=O)Nc2ccc(C(F)(F)F)cc2)Cc2ccccc21 (configuration not stated),-4.0,-11.2
O=C(Nc1cc(Cl)ccc1O)c1cc2n(n1)C(C(F)(F)F)CC(c1ccc(Cl)cc1)N2 (configuration not stated),89.0*,-2.6
Cc1ccccc1CNC(=O)c1ccn2c(-c3cc(F)cc(F)c3)nnc2c1,-5.0,-3.6
COc1ccc(C=Nc2ccc(O)cc2)c(OC)c1,71.0*,-7.2
Cc1ccc(CN2C(=O)CCc3c(C)nc(-c4ccncc4)nc32)o1,71.4*,9.3
COc1ccc(CN2CCc3c([nH]c4ccccc34)C2)c(OC)c1OC,16.3,0.6
COc1ccc(C(O)CN2CCN(c3ccc(C)cc3)CC2)cc1OC (configuration not stated),4.8,-6.8
O=C(O)C1Nc2cc(Cl)cc(Cl)c2C2C=CCC12 (configuration not stated),99.0*,-0.6
COc1ccc(-c2cn3c(C(=O)NCc4cccs4)csc3n2)cc1,10.3,-3.0
O=C(CN1CCN(Cc2nc3ccccc3n2Cc2ccccc2)CC1)NCC1CCCO1 (configuration not stated),-1.6,-13.6
Cc1ccc(N2CCN(Cc3ccc(C(=O)N4CCOCC4)o3)CC2)cc1C,6.5,-6.9
CCn1cc(CNS(=O)(=O)c2cnn(CC)c2C)cn1,-3.0,·
Cc1nc2c(C(=O)O)cnn2c(C)c1Cc1ccccc1,4.0,-20.3
O=C1NC(=Nc2ccccc2)S/C1=C/c1ccccc1Br,-1.0,-0.2
Cc1cccc(NCc2ccc3c(c2)OCO3)c1,38.6,6.6
O=C1CN(C(=O)c2ccc(F)cc2)C(c2ccc(F)cc2)c2cc(Br)ccc2N1 (configuration not stated),35.0,-2.7
CCS(CC)=NS(=O)(=O)c1ccc([N+](=O)[O-])cc1,·,-5.9
Cc1ccc(CNC(=O)c2ccc(N3C(=O)NC4CC3(C)Oc3ccccc34)cc2)cc1 (configuration not stated),55.0*,-7.8
Cc1ccccc1CNC(=O)C1(C)CCCN(C(=O)Nc2ccc3c(c2)OCCO3)C1 (configuration not stated),-2.2,-0.8
CC(=O)c1cc2c(cc1NC(=O)C1CC3CCCN3C13C(=O)Nc1ccccc13)OCO2 (configuration not stated),3.6,1.2
COc1cccc(C=C2Oc3cc(OCC(C)=O)ccc3C2=O)c1,5.8,-0.4
SMILES,mHTT CaM bind,Pf apPOL block
O=CNC(=O)c1sc2nccc3c2c1N=CN3c1ccccc1,1.7,-7.0
O=C(Cc1ccccc1)Nc1ccc(Nc2ccccc2)cc1,61.6*,-4.5
Cc1ccc(NC(=O)c2ccc(NCCO)c([N+](=O)[O-])c2)cc1Cl,36.9,-0.3
O=C(NCc1cscn1)C1CCN(S(=O)(=O)c2ccc(Br)s2)CC1,-13.0,-6.1
Fc1cccc(-c2noc(-c3ccc(N4CCCCC4)nc3)n2)c1,-12.0,1.4
Cc1cccc(S(=O)(=O)N2CCCC(C)(C(=O)NCc3ccccc3)C2)c1 (configuration not stated),-0.9,-4.1
O=C(Nc1ccc(NC(=O)C2CCCC2)cc1)C1CCCC1,7.3,-2.8
CC(C)C(=O)NC(c1ccco1)c1cc([N+](=O)[O-])c2cccnc2c1O (configuration not stated),100.0*,-19.3
COc1ccc(NC(=O)COc2ccc([N+](=O)[O-])cc2)c(OC)c1,-1.7,-8.0
CCC[C@H]1[C@@H](NC(=O)c2ccc(Cl)c(C(F)(F)F)c2)CC[C@@]23CCCN2C(=O)CCC[C@@H]13,95.9*,3.1
